High-throughput results from PubChem.
Only some compounds are listed: those with a hit (about 19% of all), similar ones and a draw of the others.
TDP1 cell CPT – DT40-hTDP1 cell growth loss with CPT | 12% of 420,000 active | chicken DT40 Tdp1-/-;hTDP1 cells + 20 nM CPT, ATP luminescence, 48 h | Potency, µM (titrated, usually from 46.2 µM), for inactives: at the highest dose activity change, negative = growth inhibition, hits mostly inhibitors; further: potency means the concentration at half of the fitted maximal effect; on the % scale 0 is the no-effect control and ±100 the full control effect; nearly all actives have a fitted effect of over 55% in size
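Chicken DT40 Tdp1-/- cells complemented with human TDP1, 400 cells/well, exposed to compounds plus 20 nM camptothecin for at least 48 h at 37 C; viability read as ATP content by CellTiter-Glo luminescence.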
MCF10A rerep – DNA re-replication induction in MCF 10a cells; MCF 10A DNA re-replication, Hoechst nuclear intensity, 48 h; AID 624296; Potency, µM (top dose mostly 46.1 µM), inactives show at the top dose activity, positive = re-replication, actives largely listed as activators; 2.9% of 350,000 active; further: potency means the concentration at half of the fitted maximal effect; % of control where 0% means no effect; nearly all actives have a fitted effect of over 50% in size
IL1B secr inh – inflammasome signaling inhibition, IL-1 beta readout; THP-1 LPS/ATP IL-1B secretion, AlphaLISA, 16 h; stronger effect = lower value; activity change, % at 57.5 µM; 4.7% of 360,000 active; AID 743279; in the data active means activity change below about -50%; inconclusive means mostly about -30% to -49%; further: on the % scale 0 is the no-effect control and ±100 the full control effect
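Secreted IL-1B measured by AlphaLISA bead assay after 16 h compound exposure of THP-1 cells; compounds (final up to 57.5 uM) added 1 h before LPS (250 ng/mL) and ATP (1.25 mM) stimulation; lower signal means less secretion.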
SW480 rerep – induces DNA re-replication in SW480 colon adenocarcinoma cells. AID 624297. 1.8% of 340,000 active. Potency, µM (titrated, usually from 46.1 µM), without a hit: at the top dose re-replication activation, usual class: activators. SW480 DNA re-replication, Hoechst DNA content imaging, 48 h; further: potency means the concentration at half of the fitted maximal effect; % of control where 0% means no effect; nearly all actives have a fitted effect of over 55% in size
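Readout is total intensity of Hoechst-stained nuclei, excited at 405 nm and collected at 500-530 nm. Compound treatment lasted 48 hr at 37 C in 5% CO2 before staining.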
Chronic BCR inh – chronic active BCR signaling inhibition; ABC-DLBCL IkBa-CBG/CBR reporter, luminescence ratio, 4 h; Potency, µM (titrated, usually from 46.1 µM), for inactives: at the top dose activity change, negative = inhibition, actives largely listed as inhibitors; 0.05% of 340,000 active; active means well fitted inhibition curve with a large enough effect in the signal ratio, with a control signal flat, not every such curve was filed as active; inconclusive means small, poorly fitted or top-dose-only effect, or effect the other way, or a change in a side signal; the % refers to the signal ratio;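 further: potency means the concentration at half of the fitted maximal effect; plate controls were basal doxycycline-induced cells for no effect and cells given 10 µM MG132 for full effect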
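TMD8 human ABC-DLBCL cells with doxycycline-inducible IκBα–green luciferase fusion and unfused red luciferase, in 0.5% FBS medium; compounds up to 46 uM, 4 h at 37C. Green/red luminescence ratio, filter-overlap corrected, fitted to concentration-response curves.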
TDP1 cell noCPT – qHTS for Inhibitors of human tyrosyl-DNA phosphodiesterase 1 (TDP1): qHTS in cells in absence of CPT; DT40 Tdp1-/- hTDP1 cells, no CPT, ATP luminescence, 48 h; Potency, µM (series often up to 46.2 µM), for the others: at the top dose activity change, negative = growth inhibition, hits mostly inhibitors; 15% of 420,000 active; further: potency means the concentration at half of the fitted maximal effect; on the % scale 0 is the no-effect control and ±100 the full control effect; nearly all actives have a fitted effect of over 55% in size
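Growth kinetics read by CellTiter-Glo luminescence after ≥48 hr at 37 °C. Cells: DT40 Tdp1-/- stably carrying human TDP1, 400 per well, compound exposure in the absence of CPT (DMSO vehicle).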
Starred values were filed as active, the others as inactive; [ ] = remark or other dose. Unless noted, the call rests on the fitted dose curve; in most records, active means well fitted curve in the direction sought with a large enough effect; inconclusive means small, poorly fitted or top-dose-only effect, or another doubt; inactive means no such curve, though single readings can be large; an effect the other way counts as inactive or inconclusive.

Results for COc1ccc2c(CNCCc3ccccc3)c(C(=O)O)n(Cc3cccc(F)c3)c2c1 ?
TDP1 cell CPT: inconclusive; Chronic BCR inh: inconclusive; TDP1 cell noCPT: 18µM*

What do the screens show for `COc1ccc2[nH]c3c(c2c1)CCN1C(=O)C(CC(=O)NCc2ccco2)C[C@H](C(=O)N2CCOCC2)[C@@]31CCC1CCCC1` (some centres undefined)?
TDP1 cell CPT: inconclusive; MCF10A rerep: inconclusive; IL1B secr inh: -19; SW480 rerep: -26%[9.22 µM]; Chronic BCR inh: 3%; TDP1 cell noCPT: inconclusive

How did Cc1cc(N2CCN(c3ccccc3)CC2)nc(-c2ccccc2)n1 do in these assays?
TDP1 cell CPT: 23µM*; MCF10A rerep: inconclusive; IL1B secr inh: -8; SW480 rerep: 0%; Chronic BCR inh: 12%; TDP1 cell noCPT: 10µM*

What do the screens show for `COc1cc(=O)n2c(c1C(=O)NCc1ccsc1)CCN(Cc1nc3ccccc3[nH]1)CC2`?
TDP1 cell CPT: -10%; TDP1 cell noCPT: 0%

How did Cc1ccc(N(C)S(=O)(=O)c2ccc(-c3cc(C)no3)s2)cc1 do in these assays?
TDP1 cell CPT: 6.5µM*; MCF10A rerep: 9.2µM*; IL1B secr inh: 4; SW480 rerep: inconclusive; Chronic BCR inh: inconclusive; TDP1 cell noCPT: -83%

How did CC1CCN(S(=O)(=O)c2cn(CC(=O)Nc3ccc(F)c(Cl)c3)c(=O)c3ccccc23)CC1 do in these assays?
TDP1 cell CPT: 23µM*; TDP1 cell noCPT: 23µM*

Results for Cc1cc(C=O)c(C)n1-c1ccc(N2CCCC2)c([N+](=O)[O-])c1 ?
TDP1 cell CPT: inconclusive; MCF10A rerep: -3%; IL1B secr inh: -3; SW480 rerep: -2%; Chronic BCR inh: 5%; TDP1 cell noCPT: 26µM*

How did Cc1ccc2c(c1)sc(-c1ccc(N(C)C)cc1)[n+]2C do in these assays?
TDP1 cell CPT: 0.037µM*; MCF10A rerep: 12µM*; IL1B secr inh: inconclusive; SW480 rerep: 13µM*; Chronic BCR inh: inconclusive; TDP1 cell noCPT: 0.018µM*

Results for Cc1cc(C)c(C(N)=O)c(Nc2ccc3c(c2)OCCO3)n1 ?
TDP1 cell CPT: inconclusive; MCF10A rerep: 6%; IL1B secr inh: -16; SW480 rerep: -15%; Chronic BCR inh: 0%; TDP1 cell noCPT: 7.3µM*

Results for O=C1NC[C@@H](CCCCN2CCN(CCc3ccc(O)cc3)C(=O)C2=O)N(CCc2ccc(O)cc2)C1=O ?
TDP1 cell CPT: -1%; IL1B secr inh: 25; TDP1 cell noCPT: -14%

What do the screens show for `Cc1ccc(NC(=O)c2oc3ccc(S(=O)(=O)N(C)C4CCCCC4)cc3c2C)cc1Cl`?
TDP1 cell CPT: inconclusive; Chronic BCR inh: -8%; TDP1 cell noCPT: inconclusive

What do the screens show for `C[C@@H]1C(=O)O[C@H](C)[C@H]1C[C@@H](O)[C@](C)(O)C1CC[C@@]2(O)C3=CC(=O)[C@@H]4C[C@@H](O)[C@@H](O)C[C@]4(C)C3CC[C@]12C` (some centres undefined)?
TDP1 cell CPT: -3%; MCF10A rerep: 0%; IL1B secr inh: 17; SW480 rerep: 6%[9.22 µM]; Chronic BCR inh: -1%; TDP1 cell noCPT: 5%

What do the screens show for `COC(=O)COc1coc(CN2CCN(c3cccc(Cl)c3)CC2)cc1=O`?
TDP1 cell CPT: -6%; MCF10A rerep: 20%; IL1B secr inh: 20; SW480 rerep: 17%; Chronic BCR inh: 3%; TDP1 cell noCPT: -8%

Results for COc1cccc(N2CCN(S(=O)(=O)c3cc4c(cc3C)N(C)CCO4)CC2)c1 ?
TDP1 cell CPT: inconclusive; MCF10A rerep: 13%; IL1B secr inh: -4; SW480 rerep: inconclusive; Chronic BCR inh: 0%; TDP1 cell noCPT: 16µM*

What do the screens show for `Cc1noc2ncnc(N3CCCC3)c12`?
TDP1 cell CPT: -21%; MCF10A rerep: inconclusive; IL1B secr inh: 0; SW480 rerep: -42%; Chronic BCR inh: 0%; TDP1 cell noCPT: 1%

What do the screens show for `CCn1cc2c(n1)-c1c(oc(C(=O)Nc3cccc(C)c3C)c1C)CC2`?
TDP1 cell CPT: inconclusive; TDP1 cell noCPT: 15µM*

What do the screens show for `CN(C)c1nc(-c2cccc(NS(C)(=O)=O)c2)nc2ccccc12`?
TDP1 cell CPT: -7%; TDP1 cell noCPT: -23%

How did CCc1nnc2c(Nc3ccccc3Br)nc3ccccc3n12 do in these assays?
TDP1 cell CPT: -28%; TDP1 cell noCPT: inconclusive

What do the screens show for `O=C(O)CCC(=O)Nc1nc(-c2ccccc2)cs1`?
TDP1 cell CPT: -10%; MCF10A rerep: 2%; IL1B secr inh: 20; SW480 rerep: -3%[9.22 µM]; Chronic BCR inh: inconclusive; TDP1 cell noCPT: 4%

How did CC1CC(C)CN(S(=O)(=O)c2ccc(C(=O)N3CCN(c4ccccc4)CC3)cc2)C1 (centres undefined) do in these assays?
TDP1 cell CPT: inconclusive; MCF10A rerep: -1%; IL1B secr inh: -66*; SW480 rerep: 33%; Chronic BCR inh: 8%; TDP1 cell noCPT: inconclusive

What do the screens show for `CCC(C)(C)C1CCc2[nH]nc(C(=O)NCc3ccc(Cl)cc3)c2C1` (centres undefined)?
TDP1 cell CPT: inconclusive; MCF10A rerep: 8%; IL1B secr inh: -26; SW480 rerep: -10%; Chronic BCR inh: -7%; TDP1 cell noCPT: inconclusive

How did O=C(NCC1CCCO1)C(=O)N/N=C/c1cc(Cl)ccc1O (centres undefined) do in these assays?
TDP1 cell CPT: inconclusive; MCF10A rerep: 7%; IL1B secr inh: 175; SW480 rerep: 15µM*; Chronic BCR inh: -2%; TDP1 cell noCPT: inconclusive

Results for CCC1(C2CCN(Cc3ccc(OC)cc3)CC2)NC(=O)N(CC2COc3ccccc3O2)C1=O (centres undefined) ?
TDP1 cell CPT: -16%[9.04 µM]; TDP1 cell noCPT: inconclusive

How did CCN1CCN(S(=O)(=O)c2ccc(Cl)c(C(=O)Nc3nnc(CC(C)C)s3)c2)CC1 do in these assays?
TDP1 cell CPT: 23µM*; MCF10A rerep: 6%; IL1B secr inh: 0; SW480 rerep: 4%; Chronic BCR inh: 4%; TDP1 cell noCPT: inconclusive

What do the screens show for `O=C(Cc1cccs1)N=Nc1c(O)[nH]c2ccccc12`?
TDP1 cell CPT: -5%; MCF10A rerep: -5%; IL1B secr inh: -21; SW480 rerep: 3%; Chronic BCR inh: inconclusive; TDP1 cell noCPT: 41%
